Some compounds were tested as several samples or in several runs, with calls that do not always agree. Activity calls are given as the source filed them. Rule for the calls: active = hit-call score of the fitted dose curve at least 0.9, where 1 is the maximum; inactive = score below 0.9.
Experiments:
[1] = ATG_EGR_CIS: Attagene CIS-FACTORIAL HepG2 Assay for human Early Growth Response 1 (EGR1) (AID 2282938); details: HepG2 Attagene CIS-FACTORIAL EGR reporter mRNA; actives raise or lower the signal
How it was run: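 Read-out: fluorescent reporter-mRNA fragments resolved by capillary electrophoresis after RT-PCR, 24 h post-dose in transiently transfected HepG2. Endogenous transcription-factor activity reported via cis-element-regulated reporter units; gain or loss fitted relative to DMSO.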

[2] = ATG_M_19_CIS: Attagene CIS-FACTORIAL HepG2 Assay for M19 Transcription Factor (Internal Marker) (AID 2282939); details: HepG2 Attagene CIS-FACTORIAL M19 internal marker reporter; actives raise or lower the signal
How it was run: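 HepG2 cells transiently transfected with cis-regulated multiplexed reporter units, dosed 24 h. Reporter mRNA quantified by RT-PCR and capillary electrophoresis; internal background marker fitted bidirectionally versus DMSO.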

[3] = ATG_ERE_CIS: Attagene CIS-FACTORIAL HepG2 Assay for Estrogen Response Element (ERE) (AID 2282940); details: HepG2 ERE cis-reporter, Attagene RNA transcript; actives raise or lower the signal
How it was run: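 HepG2 cells transiently transfected with multiplexed cis-element reporter units, measuring endogenous transcription factor activity; ERE reporter mRNA quantified after 24 h exposure by RT-PCR, fluorescent labelling, HpaI digestion and capillary electrophoresis. Bidirectional change versus DMSO.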

[4] = ATG_Ets_CIS: Attagene CIS-FACTORIAL HepG2 Assay for human Erythroblast Transformation Specific (ETS) (AID 2282941); details: HepG2 ETS cis-reporter transcription; AC50: actives raise or lower the signal unless noted; outcome: actives raise or lower the signal unless noted
How it was run: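 Bidirectional fit versus DMSO of reporter mRNA signal, detected by RT-PCR and capillary electrophoresis in HepG2 cells transiently transfected with cis-element reporters and dosed 24 h.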

[5] = target: Hepatocyte nuclear factor 3-beta (Homo sapiens) (UniProt Q9Y261); test: ATG_FoxA2_CIS: Attagene CIS-FACTORIAL HepG2 Assay for human Forkhead box A2 (FOXA2) (AID 2282942); details: HepG2 cis-reporter transcription factor activity, 24 h; actives raise or lower the signal
Sequence of Hepatocyte nuclear factor 3-beta (Homo sapiens) (Q9Y261 whole entry, looked up): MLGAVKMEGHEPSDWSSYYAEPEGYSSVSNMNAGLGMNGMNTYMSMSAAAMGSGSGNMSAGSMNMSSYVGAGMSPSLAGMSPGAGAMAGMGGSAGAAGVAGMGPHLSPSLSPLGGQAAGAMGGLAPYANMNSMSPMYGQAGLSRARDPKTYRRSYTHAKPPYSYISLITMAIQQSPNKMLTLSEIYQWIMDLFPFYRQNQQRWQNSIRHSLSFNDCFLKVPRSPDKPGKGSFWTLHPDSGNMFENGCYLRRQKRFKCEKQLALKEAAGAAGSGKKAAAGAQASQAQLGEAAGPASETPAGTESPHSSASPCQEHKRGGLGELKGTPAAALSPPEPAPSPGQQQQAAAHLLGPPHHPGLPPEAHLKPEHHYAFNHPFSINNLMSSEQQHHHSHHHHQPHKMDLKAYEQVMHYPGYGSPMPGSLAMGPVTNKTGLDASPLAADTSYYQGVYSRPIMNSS
How it was run: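 Readout: fluorescent reporter transcripts resolved by capillary electrophoresis after RT-PCR. Transiently transfected HepG2, 24 h compound exposure, endogenous TF activity at cis promoter elements. Gain or loss of signal fitted relative to DMSO.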

[6] = ATG_FoxO_CIS: Attagene CIS-FACTORIAL HepG2 Assay for human Forkhead box O (FoxO) (AID 2282943); details: HepG2 Attagene cis-reporter, FoxO element, mRNA; actives raise or lower the signal
How it was run: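 HepG2, transient MRTU transfection (cis element, endogenous TFs). Dose 24 h. TriZol RNA → oligo(dT) RT → PCR → 6-FAM primer extension → HpaI cut → CE. Gain/loss vs DMSO.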

[7] = ATG_GATA_CIS: Attagene CIS-FACTORIAL HepG2 Assay for human GATA Binding Protein (AID 2282944); details: HepG2 GATA cis-element reporter, Attagene multiplex mRNA; actives raise or lower the signal
How it was run: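 HepG2 cells transiently transfected with multiplexed cis-element reporter units measure endogenous GATA activity; after 24 h compound exposure, reporter mRNA quantified by RT-PCR and capillary electrophoresis. Changes fitted in both directions vs DMSO.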

[8] = ATG_GLI_CIS: Attagene CIS-FACTORIAL HepG2 Assay for human Zinc Finger Protein GLI1 (AID 2282945); details: HepG2, Attagene cis-factorial reporter mRNA, GLI element; actives raise or lower the signal
How it was run: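 Bidirectional curve fits relative to DMSO, using reporter mRNA levels from RT-PCR plus capillary electrophoresis. Cells were HepG2 transiently carrying cis-regulated reporter constructs, harvested 24 h after dosing.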

[9] = ATG_GRE_CIS: Attagene CIS-FACTORIAL HepG2 Assay for human Glucocorticoid Response Elements (GRE) (AID 2282947); details: HepG2 GRE cis-reporter, Attagene multiplex mRNA; AC50: actives raise or lower the signal unless noted; outcome: actives raise or lower the signal unless noted
How it was run: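 Reporter transcripts read by RT-PCR with capillary electrophoresis fluorescence after a 24 h chemical exposure of HepG2 cells transiently transfected with multiple cis-element reporter units. Gain or loss fitted against DMSO.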

[10] = ATG_M_32_CIS: Attagene CIS-FACTORIAL HepG2 Assay for M32 Transcription Factor (Internal Marker) (AID 2282949); details: HepG2 Attagene cis-factorial M32 reporter, mRNA; actives raise or lower the signal;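 note: background control marker of the multiplexed CIS panel rather than a real target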
How it was run: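 HepG2 human liver cells transiently transfected with cis-promoter-driven multiple reporter transcription units, dosed 24 h. Reporter mRNA quantified by RT-PCR, FAM-labelled primer extension, HpaI digest and capillary electrophoresis; bidirectional fit versus DMSO baseline.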

[11] = ATG_M_06_CIS: Attagene CIS-FACTORIAL HepG2 Assay for M06 Transcription Factor (Internal Marker) (AID 2282950); details: HepG2 Attagene CIS-FACTORIAL M06 internal marker reporter; actives raise or lower the signal
How it was run: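 Internal background marker within multiplexed cis-reporter HepG2 system. Cells transiently transfected, dosed 24 h; reporter mRNA measured by RT-PCR, HpaI digestion and capillary electrophoresis. Bidirectional fit relative to DMSO.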

[12] = target: Hypoxia-inducible factor 1-alpha (Homo sapiens) (UniProt Q16665); test: ATG_HIF1a_CIS: Attagene CIS-FACTORIAL HepG2 Assay for human Hypoxia Inducible Factor 1 (HIF1A) (AID 2282951); details: HepG2 Attagene cis-factorial HIF1a reporter transcription; actives raise or lower the signal
Sequence of Hypoxia-inducible factor 1-alpha (Homo sapiens) (Q16665 whole entry, looked up): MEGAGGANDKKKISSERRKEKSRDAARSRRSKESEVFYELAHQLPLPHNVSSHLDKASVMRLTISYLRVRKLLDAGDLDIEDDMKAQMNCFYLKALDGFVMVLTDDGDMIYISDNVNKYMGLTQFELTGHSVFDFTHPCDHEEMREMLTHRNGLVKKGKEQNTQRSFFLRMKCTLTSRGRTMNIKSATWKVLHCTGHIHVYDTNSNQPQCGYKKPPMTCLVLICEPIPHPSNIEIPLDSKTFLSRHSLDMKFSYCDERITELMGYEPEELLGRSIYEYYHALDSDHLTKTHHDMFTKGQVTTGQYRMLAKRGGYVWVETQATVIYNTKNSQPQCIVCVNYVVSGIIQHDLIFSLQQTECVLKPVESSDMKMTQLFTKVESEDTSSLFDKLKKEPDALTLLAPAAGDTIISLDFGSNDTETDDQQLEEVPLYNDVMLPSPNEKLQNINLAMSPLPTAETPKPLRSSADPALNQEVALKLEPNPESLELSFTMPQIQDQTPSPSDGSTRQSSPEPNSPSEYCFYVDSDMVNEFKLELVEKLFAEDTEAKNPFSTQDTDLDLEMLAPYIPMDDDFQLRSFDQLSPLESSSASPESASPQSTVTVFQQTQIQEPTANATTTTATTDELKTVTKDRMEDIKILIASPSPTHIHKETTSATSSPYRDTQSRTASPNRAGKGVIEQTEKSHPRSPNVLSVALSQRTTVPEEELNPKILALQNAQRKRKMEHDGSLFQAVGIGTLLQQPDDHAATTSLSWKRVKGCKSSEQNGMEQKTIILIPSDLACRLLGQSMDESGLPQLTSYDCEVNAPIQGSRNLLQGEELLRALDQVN
How it was run: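 RT-PCR/capillary electrophoresis fluorescence readout of reporter transcripts from endogenous-TF-driven cis elements in transfected HepG2 cells, 24 h exposure; activity fitted in both directions against DMSO controls.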

[13] = target: Hepatocyte nuclear factor 6 (Homo sapiens) (UniProt Q9UBC0); test: ATG_HNF6_CIS: Attagene CIS-FACTORIAL HepG2 Assay for human Hepatocyte Nuclear Factor 6 (HNF6) (AID 2282952); details: HepG2 Attagene cis-factorial HNF6 reporter transcription; actives raise or lower the signal
Sequence of Hepatocyte nuclear factor 6 (Homo sapiens) (Q9UBC0 whole entry, looked up, the tested form may be a part): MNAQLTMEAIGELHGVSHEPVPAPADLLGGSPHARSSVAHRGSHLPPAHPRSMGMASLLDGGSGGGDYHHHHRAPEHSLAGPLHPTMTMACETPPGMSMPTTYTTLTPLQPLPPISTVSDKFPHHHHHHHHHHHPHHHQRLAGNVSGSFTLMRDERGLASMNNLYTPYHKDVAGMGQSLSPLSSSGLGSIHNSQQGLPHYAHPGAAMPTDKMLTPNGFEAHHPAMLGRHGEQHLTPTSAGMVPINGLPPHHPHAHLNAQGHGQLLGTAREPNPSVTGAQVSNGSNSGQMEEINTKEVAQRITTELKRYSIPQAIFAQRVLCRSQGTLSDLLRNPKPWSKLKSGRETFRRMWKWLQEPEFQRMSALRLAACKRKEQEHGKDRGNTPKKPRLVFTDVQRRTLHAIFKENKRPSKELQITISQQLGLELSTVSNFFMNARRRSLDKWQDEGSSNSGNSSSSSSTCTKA
How it was run: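 Twenty-four-hour chemical treatment of reporter-transfected HepG2 cells precedes RNA isolation, DNase-treated reverse transcription and PCR of reporter sequences. Labelled fragments are sized by capillary electrophoresis and fitted bidirectionally versus DMSO.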

[14] = target: Heat shock factor protein 1 (Homo sapiens) (UniProt Q00613); test: ATG_HSE_CIS: Attagene CIS-FACTORIAL HepG2 Assay for human Heat Shock Transcription Factor 1 (HSE) (AID 2282953); details: HepG2 HSE cis-reporter, Attagene RNA transcription; actives raise or lower the signal
Sequence of Heat shock factor protein 1 (Homo sapiens) (Q00613 whole entry, looked up): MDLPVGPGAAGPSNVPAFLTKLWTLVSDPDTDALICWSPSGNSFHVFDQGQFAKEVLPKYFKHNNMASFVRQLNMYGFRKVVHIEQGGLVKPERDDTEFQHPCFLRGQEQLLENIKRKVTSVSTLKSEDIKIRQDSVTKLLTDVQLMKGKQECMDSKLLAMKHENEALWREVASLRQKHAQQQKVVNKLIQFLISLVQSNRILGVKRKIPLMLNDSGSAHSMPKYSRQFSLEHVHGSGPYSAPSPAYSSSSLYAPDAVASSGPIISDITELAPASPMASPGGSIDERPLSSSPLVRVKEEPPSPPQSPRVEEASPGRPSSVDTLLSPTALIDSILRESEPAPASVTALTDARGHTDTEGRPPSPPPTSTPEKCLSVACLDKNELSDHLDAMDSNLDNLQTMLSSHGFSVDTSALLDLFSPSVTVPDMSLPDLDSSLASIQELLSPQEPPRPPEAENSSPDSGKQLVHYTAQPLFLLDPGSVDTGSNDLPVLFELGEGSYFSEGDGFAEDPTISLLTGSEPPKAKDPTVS
How it was run: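 HepG2 cells transfected with cis-promoter reporter units sensing endogenous transcription factor activity; reporter mRNA quantified 24 h post-dose by RT-PCR and capillary electrophoresis of 6-FAM-labelled products. Bidirectional fitting against DMSO.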

[15] = ATG_MRE_CIS: Attagene CIS-FACTORIAL HepG2 Assay for human Metal Responsive Element (MRE) (AID 2282954); details: HepG2 MRE cis-reporter transcription, Attagene multiplex; actives raise or lower the signal
How it was run: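 Endogenous MRE-dependent transcription read as reporter mRNA in transiently transfected human HepG2 cells at 24 h. RNA reverse-transcribed, PCR-amplified, labelled and resolved by capillary electrophoresis; gain or loss relative to DMSO.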

[16] = target: Paired box protein Pax-6 (Homo sapiens) (UniProt P26367); test: ATG_Pax6_CIS: Attagene CIS-FACTORIAL HepG2 Assay for human Paired Box 6 (PAX6) (AID 2282956); details: HepG2 CIS-FACTORIAL PAX6 reporter transcription, RNA readout; actives raise or lower the signal
Sequence of Paired box protein Pax-6 (Homo sapiens) (P26367 whole entry, looked up): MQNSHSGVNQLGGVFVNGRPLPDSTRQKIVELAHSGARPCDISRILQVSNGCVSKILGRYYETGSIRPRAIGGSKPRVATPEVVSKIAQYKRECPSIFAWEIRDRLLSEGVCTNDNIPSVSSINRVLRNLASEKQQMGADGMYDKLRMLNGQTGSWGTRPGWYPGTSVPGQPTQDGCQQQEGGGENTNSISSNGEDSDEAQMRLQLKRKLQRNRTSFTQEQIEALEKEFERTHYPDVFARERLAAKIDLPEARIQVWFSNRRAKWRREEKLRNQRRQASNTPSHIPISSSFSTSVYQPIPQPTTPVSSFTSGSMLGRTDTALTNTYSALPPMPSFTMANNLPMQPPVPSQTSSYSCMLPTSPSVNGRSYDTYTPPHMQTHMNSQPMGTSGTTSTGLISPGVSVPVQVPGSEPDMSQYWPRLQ
How it was run: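 DMSO-referenced bidirectional fits of reporter mRNA fluorescence; HepG2 with transient cis-promoter MRTUs, 24 h post-dose, RT-PCR plus capillary electrophoresis detection.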

[17] = ATG_PXRE_CIS: Attagene CIS-FACTORIAL HepG2 Assay for human Pregnane X Receptor Element (PXRE) (AID 2282957); details: HepG2 Attagene CIS-FACTORIAL PXRE reporter, mRNA; actives raise or lower the signal
How it was run: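 Bidirectional activity, baselined to DMSO, derived from reporter mRNA fluorescence (RT-PCR plus capillary electrophoresis) in HepG2 cells bearing cis-promoter reporter units, 24 h exposure.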

[18] = ATG_ISRE_CIS: Attagene CIS-FACTORIAL HepG2 Assay for human Interferon Regulatory Factor 1 (IRF1) binding to an Interferon-Stimulated Response Element (ISRE) (AID 2282948); details: HepG2 ISRE cis-reporter (Attagene), mRNA transcription readout; actives raise or lower the signal
How it was run: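 Uses HepG2 liver cells transfected with cis-regulated reporters and measures mRNA 24 h post-dosing through RT-PCR, primer-extension labelling and capillary electrophoresis, with DMSO as negative control.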

[19] = ATG_PBREM_CIS: Attagene CIS-FACTORIAL HepG2 Assay for human Phenobarbital-responsive Enhancer Module (PBREM) (AID 2282955); details: HepG2 PBREM cis-reporter, Attagene multiplexed transcription; actives raise or lower the signal
How it was run: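 Reporter mRNA read by RT-PCR, 6-FAM primer extension, HpaI digestion and capillary electrophoresis. Transfected HepG2 cells, 24 h compound exposure. Gain or loss of signal fitted bidirectionally relative to DMSO baseline.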

[20] = target: Bile acid receptor (Homo sapiens) (UniProt Q96RI1); test: ATG_IR1_CIS: Attagene CIS-FACTORIAL HepG2 Assay for human Nuclear Receptor Subfamily 1 Group H Member 4 (NR1H4), IR1 submotif (AID 2282946); details: IR1 reporter transcription, actives raise or lower the signal
Sequence of Bile acid receptor (Homo sapiens) (Q96RI1 whole entry, looked up): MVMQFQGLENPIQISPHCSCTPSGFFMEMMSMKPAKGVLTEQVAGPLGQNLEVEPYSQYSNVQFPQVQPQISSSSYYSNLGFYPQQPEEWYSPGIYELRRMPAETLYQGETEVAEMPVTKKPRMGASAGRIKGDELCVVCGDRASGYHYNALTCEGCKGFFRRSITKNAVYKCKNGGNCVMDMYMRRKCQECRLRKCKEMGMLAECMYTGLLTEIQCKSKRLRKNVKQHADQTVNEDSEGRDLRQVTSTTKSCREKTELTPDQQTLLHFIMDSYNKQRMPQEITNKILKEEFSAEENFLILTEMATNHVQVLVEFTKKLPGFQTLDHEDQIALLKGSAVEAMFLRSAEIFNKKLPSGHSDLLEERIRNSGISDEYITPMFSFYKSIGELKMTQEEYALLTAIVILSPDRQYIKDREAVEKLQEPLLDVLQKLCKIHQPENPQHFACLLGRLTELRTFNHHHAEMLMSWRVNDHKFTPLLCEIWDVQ
How it was run: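 HepG2 cells transiently transfected with multiplexed cis-element reporter units read endogenous transcription factor activity. After 24 h compound exposure, reporter mRNA was quantified by RT-PCR, fluorescent labelling, HpaI digestion and capillary electrophoresis; bidirectional fitting versus DMSO baseline.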

Measured: AC50

c1ccc2c(c1)CCC2
active: [12] 36.5 µM
not listed: [18] | [19] | [20]
inactive: all other assays above

C=CC(=C)CC/C=C(\C)CCC=C(C)C
active: [17] 3.39 µM
not listed: [20]
inactive: all other assays above

Cc1ccccc1C(OCCN(C)C)c1ccccc1 (centres undefined)
inactive: [1] | [2] | [3] | [4] | [5] | [6] | [7] | [8] | [9] | [18] | [10] | [11] | [13] | [15] | [16] | [17]
active: [15] 151 µM | [17] 27 µM

CCCCCCCCCCCCCC[n+]1ccccc1
active: [1] 2.52 µM | [5] 18.2 µM | [16] 11.1 µM | [17] 11.1 µM
not listed: [18] | [20]
inactive: all other assays above

COC1=CC(=O)C[C@@H](C)[C@]12Oc1c(Cl)c(OC)cc(OC)c1C2=O
active: [12] 26.6 µM
not listed: [8]
inactive: all other assays above

COC(O)c1ccccc1 (centres undefined)
active: [3] 18.1 µM | [17] 75.1 µM
not listed: [8] | [19]
inactive: all other assays above

CN(Cc1cnc2nc(N)nc(N)c2n1)c1ccc(C(=O)N[C@@H](CCC(=O)O)C(=O)O)cc1
active: [17] 58.9 µM
not listed: [9] | [12] | [18] | [19] | [20]
inactive: all other assays above

Source: PubChem BioAssay (EPA / NIEHS)
